Compound activity (PubChem)
Hits are enriched below; roughly 9.2% of the tested compounds scored in any of these assays.
HttQ103 aggreg – reduces HttQ103-GFP aggregates in PC12 cells; PC12 HttQ103-GFP aggregates, Acumen cytometry, 40 h; Potency, µM (top dose mostly 46.1 µM), inactives show at the top dose activity change, negative = inhibition, actives largely listed as inhibitors; 220,000 compounds, 1.1% hits; active = well fitted curve in the direction sought with a large enough effect; inconclusive = small, poorly fitted or top-dose-only effect, or another doubt; inactive = no such curve, though single readings can be large; an effect the other way counts as inactive or inconclusive; note: % is set by controls: 0 for no effect and ±100 for the full control effect; nearly all actives have a fitted effect of over 60% in size
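PC12/HTTQ103-GFP, ecdysone-inducible; teb 100 nM; cpd qHTS titration; GFP aggregates read on laser cytometer, Ex 488/Em 500-530 nm.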
ALDH1A1 block – inhibitors of human aldehyde dehydrogenase 1A1. P00352. Purified ALDH1A1, NADH fluorescence, propionaldehyde substrate. Potency, µM (titrated, usually from 75.3 µM), for the others: at the top dose activity, negative = inhibition, most hits filed as inhibitors. 220,000 compounds, 7.3% hits;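 note: plate controls were no enzyme wells and a reference inhibitor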
Target sequence (P00352 whole entry, looked up): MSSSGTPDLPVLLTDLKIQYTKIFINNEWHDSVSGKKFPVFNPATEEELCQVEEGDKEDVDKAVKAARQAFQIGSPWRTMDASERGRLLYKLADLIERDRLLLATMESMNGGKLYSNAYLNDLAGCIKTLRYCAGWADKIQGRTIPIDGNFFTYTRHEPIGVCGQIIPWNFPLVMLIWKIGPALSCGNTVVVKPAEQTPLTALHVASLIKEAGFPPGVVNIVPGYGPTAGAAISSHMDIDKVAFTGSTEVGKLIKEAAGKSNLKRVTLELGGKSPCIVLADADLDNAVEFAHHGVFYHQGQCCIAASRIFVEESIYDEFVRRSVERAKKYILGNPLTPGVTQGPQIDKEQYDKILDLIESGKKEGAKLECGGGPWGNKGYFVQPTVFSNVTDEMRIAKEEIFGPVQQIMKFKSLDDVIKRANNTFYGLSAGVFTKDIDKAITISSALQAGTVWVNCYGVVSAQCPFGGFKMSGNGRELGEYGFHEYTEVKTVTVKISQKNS
KDM4E inh – inhibitors of human JMJD2E histone demethylase; AID 2147; B2RXH2; Potency, µM (highest dose often 57.1 µM), inactives show top-dose activity change, negative = inhibition, most hits filed as inhibitors; JMJD2E catalytic domain, FDH-coupled NADH fluorescence (FDH is formaldehyde dehydrogenase); 230,000 compounds, 1.6% hits;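 note: 0% = wells with enzyme and -100% = buffer wells without enzyme; nearly all actives have a fitted effect of over 50% in size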
HPGD block – inhibitors of human 15-hydroxyprostaglandin dehydrogenase (HPGD) | P15428 | purified HPGD, NADH fluorescence kinetic, PGE2 substrate | Potency, µM, for inactives: top-dose activity change, negative = inhibition, actives largely listed as inhibitors | 150,000 compounds, 4.3% hits | AID 894; note: % is set by controls: 0 for no effect and ±100 for the full control effect
Target sequence (P15428 whole entry, looked up): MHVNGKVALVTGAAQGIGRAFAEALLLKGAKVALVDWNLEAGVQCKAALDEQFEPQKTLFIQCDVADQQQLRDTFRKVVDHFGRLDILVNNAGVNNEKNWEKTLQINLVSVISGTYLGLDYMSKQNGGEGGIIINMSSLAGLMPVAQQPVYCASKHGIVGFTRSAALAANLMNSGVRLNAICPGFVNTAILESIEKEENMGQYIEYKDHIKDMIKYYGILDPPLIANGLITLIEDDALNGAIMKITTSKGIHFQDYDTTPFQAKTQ
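20 nM HPGD preincubated 15 min at room temperature with compound in 50 mM Tris-HCl pH 8, 0.01% Tween 20. Started with 1 mM NAD+ and 30 uM prostaglandin E2; NADH fluorescence (360/450 nm) read 5 times over 30-s intervals, last minus first.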
LMNA splice mod – LMNA splicing modulation. HeLa LMNA splicing GFP/RFP minigene ratio, 48 h. Potency, µM (doses to about 46.1 µM), for inactives: top-dose ratio change, negative = inhibition, actives largely listed as inhibitors. 200,000 compounds, 0.01% hits; active = well fitted inhibition curve with a large enough effect in the signal ratio, with a control signal flat, not every such curve was filed as active; inconclusive = small, poorly fitted or top-dose-only effect, or effect the other way, or a change in a side signal; the % refers to the signal ratio; note: % is set by controls: 0 for no effect and ±100 for the full control effect
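S3 HeLa cells stably expressing lamin A-EGFP splicing minigene plus DsRed2, 600 cells/well, 48 h compound exposure at 37C. Laser-scanning cytometry; analysed as GFP (500-530 nm)/RFP (575-640 nm) total intensity ratio; 0.5% DMSO vehicle.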
HTT ATP protect – cytoprotection in Huntington HTT-Q103 PC12 cell model; AID 1471; PC12 HTT-Q103 induced, cytoprotection, ATP luminescence, 40 h; 230,000 compounds, 0.14% hits; Potency, µM (top dose mostly 56.4 µM), for inactives: cytoprotection (ATP increase), hits mostly activators; active = well fitted curve in the direction sought with a large enough effect; inconclusive = small, poorly fitted or top-dose-only effect, or another doubt; inactive = no such curve, though single readings can be large; an effect the other way counts as inactive or inconclusive; note: % of control where 0% means no effect; nearly all actives have a fitted effect of over 45% in size
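Rat PC12, Q103 Htt exon1-GFP fusion, ecdysone promoter; tebufenozide inducer 100 nM final; compound titration; qHTS, 1500 cells/well; ATPlite luminescent read.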
* = called active by the depositor; u = inconclusive; x = no result given; [ ] = another dose, or the depositor's remark. Unless noted, calls come from the whole dose curve; as a rule, active = well fitted inhibition curve with a large enough effect (not every such curve was filed as active); inconclusive = small, poorly fitted or top-dose-only effect, or another doubt; inactive = no such curve, though single readings can be large or run the other way. Potency is the fitted concentration of half-maximal effect.

SMILES | HttQ103 aggreg | ALDH1A1 block | KDM4E inh | HPGD block | LMNA splice mod | HTT ATP protect
CN1C(=O)S/C(=C/c2cccn2-c2cccc(C(=O)O)c2)C1=O | -4%[9.22 µM] | -11% | -18% | x | -5%[1.84 µM] | -8%
CCC(CO)Nc1nc2ccc(Cl)cc2c2ccccc12 (stereo unspecified) | -10%[9.22 µM] | u | u | x | x | -10%[10 µM]
CCc1nc(SCc2cccnc2)[nH]c(=O)c1C | 11% | 13% | -6% | 25µM* | 1% | -14%
CN(C)Cc1cc(C(C)(C)C)ccc1-c1ccc(C(C)(C)C)cc1CN(C)C | x | 4%[13.5 µM] | x | -2% | x | -2%[10 µM]
CCOC(=O)c1nnn(CC(=O)N2N=C(c3ccc(Cl)cc3)CC2c2ccccc2)c1C(=O)OCC (stereo unspecified) | -2% | -14% | u | -13% | 4% | -8%[1.9 µM]
Cc1ccc(C)c(N2CC(C(=O)O)CC2=O)c1 (stereo unspecified) | 13%[9.22 µM] | 7% | -6% | x | 6%[46 µM] | -5%[10 µM]
O=C(O)CCCC(=O)Nc1ccc(Cl)cc1 | -6%[9.22 µM] | 28µM* | 12% | x | x | -8%[10 µM]
CCOC(=O)N1CCN(C(=O)C2CCC(CNS(=O)(=O)c3ccccc3)CC2)CC1 (stereo unspecified) | 18% | u | 3% | -5% | 13% | 10%
CCCCNc1ccc2c3c(cccc13)C(=O)N(CCCC)C2=O | u | x | 6% | x | x | -16%[10 µM]
COC(=O)c1ccc2c(=O)n(CCCCCC(=O)N3CCN(c4ccc(Cl)cc4)CC3)c(=O)[nH]c2c1 | x | x | x | x | 17%[46 µM] | x
COc1ccc(C(C)=O)cc1COC(=O)c1cccnc1SC | 0% | 10µM* | 0% | x | 12%[46 µM] | -54%
COc1ccc(CNc2nc(SCC(=O)NCc3ccco3)nc3ccccc23)cc1 | -4% | u | 0% | 10µM* | 0% | 13%[1.9 µM]
COC(=O)N/N=C/c1sc(N2CCCCC2)nc1-c1cccs1 | u | 25µM* | 5% | x | x | x
O=S(=O)(NCCSc1ccc(Cl)cc1)c1ccc(F)cc1 | -11% | u | 4% | -11% | 14% | -3%
CCOC(=O)/C(C#N)=C1\CC2CCC1(C)C2(C)C (stereo unspecified) | -2% | 13µM* | -23% | x | 25%[46 µM] | -27%
Cc1cc2c(cc(C(=O)NCCCN3CCOCC3)n2Cc2ccc(Cl)cc2)o1 | 26% | u | u | 13µM* | -17% | -5%[10 µM]
CCCOc1cccc(C2C(C(=O)c3cccs3)=C(O)C(=O)N2Cc2cccnc2)c1 (stereo unspecified) | 4%[9.22 µM] | x | -1% | x | x | -10%[10 µM]
Nc1nc(CSC(=S)N2CCCCC2)nc(Nc2ccccc2)n1 | u | 25µM* | u | x | x | 10%[10 µM]
NCCCc1ccc2oc3ccccc3c2c1 | x | 11%[13.5 µM] | x | -13% | x | -1%[10 µM]
CCn1c2ccc(F)cc2c2nnc(NN)nc21 | -13% | 7.1µM* | 2% | -11% | -12% | 10%[10 µM]
CCCCCCCCCCCCCC[N+](C)(C)Cc1ccccc1 | 25µM* | x | x | x | x | -99%
COc1ccc(C)cc1NS(=O)(=O)c1cccc2nonc12 | 0% | 14µM* | -2% | -14% | -11% | 7%
O=C(O)c1cccc(-n2cccc2/C=C/[N+](=O)[O-])c1 | -9%[9.22 µM] | x | u | x | x | -7%[10 µM]
Cc1cc(SCC(=O)c2ccc(O)c(O)c2)nc2ccccc12 | -12%[9.22 µM] | 7% | u | x | -9%[46 µM] | -7%[10 µM]
CC(=O)OCC1OC(C#CCC2CCCCC2)C=CC1OC(C)=O (stereo unspecified) | x | 4.5µM* | x | x | x | 22%[10 µM]
SMILES | HttQ103 aggreg | ALDH1A1 block | KDM4E inh | HPGD block | LMNA splice mod | HTT ATP protect
COC(=O)[C@@]1(Cc2ccc(OC)cc2)[C@H]2c3cc(C(=O)N(C)C)n(CCO)c3C[C@H]2CN1C(=O)c1ccccc1 | x | -7% | 11% | -7% | x | -6%
O=C(CNc1cc(S(=O)(=O)N2CCOCC2)ccc1N1CCCC1)N1CCc2ccccc21 | 1% | 25µM* | u | x | x | -25%
CC1CC(C)CN(C(=O)c2cc3c(s2)CCC3)C1 (stereo unspecified) | 2%[9.22 µM] | u | -1% | 13µM* | 12% | -11%
CSc1ccc(/C=C(\C(=O)O)c2ccc(S(=O)(=O)N3CCCCC3)s2)cc1 | 19% | -14% | -1% | 16% | -22% | 15%[1.9 µM]
O=C(NCCCCc1ccccc1)C12CN(Cc3ccccc3)CC1C(c1ccc([N+](=O)[O-])cc1)=NO2 (stereo unspecified) | -2% | 11µM* | -27% | -18% | -16% | -8%[10 µM]
CSc1nc(-c2ccccc2)c(C#N)c(=O)[nH]1 | -24%[9.22 µM] | x | -6% | x | x | 2%[10 µM]
Cc1ccc(NC(=O)CCC(=O)OCC(=O)c2ccc(Oc3ccc([N+](=O)[O-])cc3)cc2)c(C)c1 | -4% | 22µM* | -3% | -5% | 1% | 1%
COc1ccc(NC(=O)CC(CC(=O)O)c2cc(OC)c(OC)c(OC)c2)cc1 (stereo unspecified) | -12%[9.22 µM] | x | -5% | x | x | 21%[10 µM]
Nc1ccc2cc3ccccc3cc2c1 | x | 2µM* | x | 2% | x | 2%
O=C(COC(=O)c1cccc(NS(=O)(=O)c2ccc(F)c(F)c2)c1)NC(=O)NC1CCCCC1 | 7% | u | 1% | -17% | u | 20%[10 µM]
CCC1CCCCN1C(=O)CSc1nc2c([nH]c3ccccc32)c(=O)n1-c1ccc(OC)cc1 (stereo unspecified) | x | x | x | x | 25%[46 µM] | x
CCOc1ccc(N2CC(NC(=O)c3ccc(S(=O)(=O)N4CCCC4)cc3)CC2=O)cc1 (stereo unspecified) | x | x | x | x | 9%[46 µM] | x
COc1ccc2nc3cc(Cl)ccc3c(Nc3ccc(O)c(CN4CCN(C)CC4)c3)c2c1 | x | 5%[13.5 µM] | x | 3% | x | -1%[10 µM]
Cc1ccccc1C(=O)NCc1nnc(SCC(=O)N2CCN(c3ccccc3)CC2)n1C | 7% | 10µM* | -5% | 0% | -7% | -2%
O=C(Nc1cc(S(=O)(=O)N2CCOCC2)ccc1N1CCCCC1)c1cc(-c2ccccn2)nc2ccccc12 | u | 7.1µM* | u | x | x | -18%[10 µM]
Cc1ccsc1C1NC(=O)c2ccccc2N1 (stereo unspecified) | 0% | u | 28µM* | u | u | 7%[10 µM]
Cc1cccn2c(=O)c(/C=C(\C#N)C(=O)NCc3ccco3)c(N3CCCC(C)C3)nc12 (stereo unspecified) | -26% | 25µM* | u | 16µM* | -12% | 2%[10 µM]
CCN1CCN(C(=O)CCc2nnc(CCCCc3ccccc3)o2)[C@@H](C)C1=O | -1%[9.22 µM] | 8.9µM* | 0% | x | -3%[46 µM] | 5%[10 µM]
CCOC(=O)C1=C(c2ccccc2)OC(N)=C(C#N)C1c1ccncc1 (stereo unspecified) | -3%[9.22 µM] | u | 8% | x | x | -14%[10 µM]
